Data: ChEMBL document CHEMBL1201862, “PubChem BioAssay data set” (2004)
Out of some 400,000 compounds screened, about 2,100 (0.53%) were called active. Not shown: some 14% with an inconclusive outcome. The rule behind the calls is not given here. The full list was thinned out, with actives kept by preference.

These compounds were tested against Ataxin-2 (Homo sapiens) (UniProt Q99700) (assay: qHTS for Inhibitors of ATXN expression.).
Type: functional

Sequence of Ataxin-2 (Homo sapiens) (Q99700 whole entry): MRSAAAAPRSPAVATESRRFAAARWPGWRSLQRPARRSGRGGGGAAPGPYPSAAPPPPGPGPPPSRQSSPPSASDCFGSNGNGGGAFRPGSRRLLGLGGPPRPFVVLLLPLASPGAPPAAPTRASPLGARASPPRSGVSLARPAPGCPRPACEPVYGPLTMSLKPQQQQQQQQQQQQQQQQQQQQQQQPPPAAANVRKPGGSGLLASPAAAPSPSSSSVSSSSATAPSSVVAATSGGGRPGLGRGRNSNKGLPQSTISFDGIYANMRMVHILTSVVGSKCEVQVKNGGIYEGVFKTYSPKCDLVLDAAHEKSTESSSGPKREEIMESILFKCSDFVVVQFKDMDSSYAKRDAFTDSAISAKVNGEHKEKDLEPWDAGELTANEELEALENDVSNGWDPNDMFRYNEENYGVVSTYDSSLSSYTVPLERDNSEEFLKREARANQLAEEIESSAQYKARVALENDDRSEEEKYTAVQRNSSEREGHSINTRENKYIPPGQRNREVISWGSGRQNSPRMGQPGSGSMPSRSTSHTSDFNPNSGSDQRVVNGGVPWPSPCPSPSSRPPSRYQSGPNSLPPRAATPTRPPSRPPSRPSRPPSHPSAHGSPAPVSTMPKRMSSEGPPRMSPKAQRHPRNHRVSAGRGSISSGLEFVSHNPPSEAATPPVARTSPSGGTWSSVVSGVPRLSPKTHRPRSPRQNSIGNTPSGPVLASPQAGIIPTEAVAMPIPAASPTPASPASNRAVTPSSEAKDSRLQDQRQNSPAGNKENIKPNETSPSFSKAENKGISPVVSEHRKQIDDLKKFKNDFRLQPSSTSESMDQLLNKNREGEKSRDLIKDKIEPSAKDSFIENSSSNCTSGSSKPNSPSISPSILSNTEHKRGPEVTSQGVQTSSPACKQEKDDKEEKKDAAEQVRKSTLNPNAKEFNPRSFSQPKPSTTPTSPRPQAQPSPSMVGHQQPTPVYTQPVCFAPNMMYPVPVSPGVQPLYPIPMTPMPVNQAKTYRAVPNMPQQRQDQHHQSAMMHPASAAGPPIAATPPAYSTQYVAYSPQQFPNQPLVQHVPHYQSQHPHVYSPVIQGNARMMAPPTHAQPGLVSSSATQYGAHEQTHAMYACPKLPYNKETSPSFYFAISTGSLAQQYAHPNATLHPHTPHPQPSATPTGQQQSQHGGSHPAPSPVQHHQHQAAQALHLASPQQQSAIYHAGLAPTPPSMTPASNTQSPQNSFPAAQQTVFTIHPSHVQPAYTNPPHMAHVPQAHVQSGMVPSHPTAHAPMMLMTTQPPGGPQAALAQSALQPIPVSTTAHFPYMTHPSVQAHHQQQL

Structure (SMILES) | Potency
CCOC(=O)c1cc2c(=Cc3ccc(N(C)C)cc3)c3ccccc3n2[n+]1C | 13.4 µM (active)
CCN(CC)CCNC(=O)c1cc2cc(Br)ccc2s1 | inactive
COc1ccc(-c2cc(=O)oc3c(C)c(O)c(CN(C)C)cc23)cc1 | inactive
CCCc1c(C(=O)N/N=C/c2ccc(OCc3ccc(F)cc3)cc2)nnn1-c1nonc1N | inactive
CN1CCN(S(=O)(=O)c2cc([N+](=O)[O-])ccc2N/N=C/c2ccc(Cl)cc2)CC1 | inactive
CCOC(=O)c1cc2c(=O)n3ccccc3nc2n(Cc2ccco2)/c1=N/C(=O)c1ccccc1OCC | inactive
COc1ccc(CNC(=O)c2c(Nc3ccccc3C)sc(C(=O)c3ccccc3)c2N)cc1 | 35.5 µM (active)
COc1ccc(S(=O)(=O)N2CCN(Cc3cc(OC)c(OC)cc3OC)CC2)cc1 | inactive
C=CCN1C(=O)/C(=C/c2ccc(OC)cc2)S/C1=N/c1nccs1 | inactive
Cc1cc(C(=O)N/N=C/c2cc(Br)ccc2OC(=O)c2ccccc2Cl)[nH]n1 | inactive
CC[C@]12c3[nH]c4ccccc4c3CCN1C(=O)C(CC(=O)NC/C=C(\C)CCC=C(C)C)C[C@@H]2C(=O)N1CCN(C(=O)c2ccco2)CC1 (stereo partly drawn) | 31.6 µM (active)
O=C(NCC1CCN(C(=O)c2ccc([N+](=O)[O-])cc2)CC1)c1ccc([N+](=O)[O-])cc1 | inactive
CC(=O)N/N=C/c1cc(C(C)(C)C)cc(/C=N/NC(C)=O)c1O | inactive
CCS(=O)(=O)N1CCN(Cc2c[nH]c3ccccc23)CC1 | inactive
C/C(=N\Nc1nc2ccccc2s1)c1ccc(Br)s1 | inactive
NC(=O)C1CCN(CC(=O)Nc2ccccc2Sc2ccc(Cl)cc2)CC1 | inactive
O=C(O)c1ccc(Nc2c3ccccc3nc3ccccc23)cc1 | inactive
O=C(Nc1ccncc1)c1ccc2ccccc2c1 | inactive
CC(C)CC(=O)/C=C/n1c(=S)oc2ccccc21 | 31.6 µM (active)
O=C(CN1C(=O)CSc2ccc(C(F)(F)F)cc21)Nc1ccccc1 | inactive
COc1ccc(N2CCN(C(=O)[C@H](C)NC(=O)c3ccccc3Cl)CC2)cc1 | inactive
Cc1cccc(-n2nnc(C(=O)N3CCc4ccccc4C3)c2N)c1 | inactive
Cc1cc(C)c2c(N)c(C(=O)N/N=C/c3cccs3)sc2n1 | inactive
C=CCn1c(SCCN2C(=O)c3ccccc3C2=O)nc2scc(-c3ccc(F)cc3)c2c1=O | inactive
Cc1nn(Cc2ccccc2Cl)c(C)c1C(=O)N(C)CC(=O)Nc1cccc(F)c1 | inactive
CCN(CC)CCNC(=O)c1cc(-c2ccc(Br)s2)nc2ccccc12 | 39.8 µM (active)

Structure (SMILES) | Potency
N#Cc1c(N)n(Cc2ccccc2)c(=O)c2cc([N+](=O)[O-])ccc12 | inactive
COc1ccc(CCNC2=CC(=O)N(c3ccc(F)cc3)C2=O)cc1 | inactive
COc1ccccc1C1c2[nH]c3ccccc3c2CCN1Cc1cnc(C)s1 (stereo not drawn) | inactive
Cc1csc(SCC(=O)Nc2ccccc2[N+](=O)[O-])n1 | inactive
COCCNC(=O)c1cc2nc3c(c(C(F)(F)F)n2n1)CCc1ccccc1-3 | inactive
C/C(=N\NC(=O)c1cc2ccccc2cc1O)c1cccs1 | inactive
COc1ccc(Cl)cc1C(=O)NNC(=O)c1[nH]nc2ccccc12 | inactive
Brc1ccccc1-c1nnc(SCc2nc3ccccc3s2)o1 | inactive
Cc1ccc(N2C(=O)CC(Sc3nc4ccccc4o3)C2=O)cc1Cl (stereo not drawn) | 39.8 µM (active)
C#CCN(C[C@H]1[C@H](OC(=O)NC2CCCC2)[C@H](OC(=O)NC2CCCC2)C[C@@H](C(=O)OC)[C@H]1C(=O)OC)S(=O)(=O)c1ccc(C)cc1 | 39.8 µM (active)
COc1ccc(S(=O)(=O)N(C)C[C@@H]2OCCCC[C@@H](C)Oc3ccc(NC(=O)NC(C)C)cc3C(=O)N([C@H](C)CO)C[C@@H]2C)cc1 | inactive
CCN(CC)c1ccc2cc(C(=O)NNC(=O)c3ccc(S(=O)(=O)N4CCCCC4)cc3)c(=O)oc2c1 | inactive
CCn1c([N+](=O)[O-])nc2c1c(=O)[nH]c(=O)n2C | 22.4 µM (active)
NC(=O)c1cccc2cc3ccccc3cc12 | inactive
COc1ccc(OCCCC(=O)ON=C(N)c2ccccc2C)cc1 | inactive
NC(Cc1ccc(C(F)(F)F)cc1)c1csc(NC(=O)Nc2ccccc2)n1 (stereo not drawn) | 35.5 µM (active)
C=CCNC(=O)c1ccccc1NC(=O)Cc1ccccc1[N+](=O)[O-] | inactive
Cc1cccn2c(=O)c3cc(C(=O)NCc4ccco4)c(=N)n(C4CCCCC4)c3nc12 | inactive
c1cc2c3c(cccc3c1)C(N1CCOCC1)=N2 | inactive
O=C1NC(=S)S/C1=C/c1ccc(N2CCOCC2)o1 | 10 µM (active)
O=C(Nc1cccc(-c2cn3c(n2)SCC3)c1)c1ccc2c(c1)OCO2 | inactive
CCn1c(=N)c(C(=O)NC2CCCCC2)cc2c(=O)n3cccc(C)c3nc21 | inactive
Cc1cc(/C=C2\NC(=S)NC2=O)c(C)n1-c1cccnc1 | inactive
Cc1ccc(-n2c(Cl)c(Cl)nc(Cl)c2=O)cc1 | 4.74 µM (active)
Cc1c(C(=O)Nc2ccc(S(=O)(=O)N(C)C3CCN(C)CC3)cc2)oc2c(Cl)cccc12 | 39.8 µM (active)
COc1cc(OC)cc(OC(=O)c2cccc(S(=O)(=O)N3CCN(C)CC3)c2)c1 | inactive

Structure (SMILES) | Potency
CCOC(=O)c1cc2c(=O)n3ccccc3nc2n(Cc2ccco2)/c1=N\C(=O)c1cccc(F)c1 | inactive
CCc1ccc(C2c3c(-c4ccccc4O)n[nH]c3C(=O)N2Cc2cccnc2)cc1 (stereo not drawn) | 22.4 µM (active)
COc1cc(OC)nc(-n2ncc(Br)c(Br)c2=O)n1 | 10.6 µM (active)
O=C(Nc1ccccc1)N1CCN(C2c3ccccc3-c3ccccc32)CC1 | inactive
c1ccc(-c2cc(NCCN3CCCCC3)c3ccccc3n2)cc1 | 20 µM (active)
Cc1ccc(S(=O)(=O)NC23CC4CC(CC(C4)C2)C3)cc1 | inactive
O=C(NC1CCCC1)C(c1ccc(Cl)cc1)N(Cc1ccc(F)cc1)C(=O)CCl (stereo not drawn) | 39.8 µM (active)
CCS(=O)(=O)c1ncc(Cl)c(C(=O)Nc2ccccc2OC)n1 | 35.5 µM (active)
O=C(CCCCCn1c(=S)[nH]c2ccc(N3CCOCC3)cc2c1=O)NCc1ccccc1 | inactive
Cc1ccc(S(=O)(=O)NCc2c(-c3ccccc3)noc2C)cc1 | inactive
COc1ccc(C(=O)c2sc(Nc3ccccc3)nc2C)cc1 | inactive
Cc1onc(C(=O)NC2CCCCC2)c1[N+](=O)[O-] | inactive
NNc1nc(-c2ccccc2)c2ccccc2n1 | inactive
COc1cc(/C=C(/C#N)c2nc3ccccc3[nH]2)ccc1OCC(=O)Nc1ccccc1C | inactive
O=c1[nH][nH]c(=O)c2c(NS(=O)(=O)c3ccccc3)cccc12 | inactive
COC(=O)c1cscc1S(=O)(=O)Cc1ccccc1 | inactive
Cc1ccc(S(=O)(=O)N(C)C)cc1-n1c(SCC(=O)N(C)C)nc2ccccc2c1=O | inactive
COc1ccc(-c2cc3ccc(O)cc3oc2=O)cc1 | inactive
O=C(c1nc(-c2ccc(Cl)cc2)n2c1CCCCC2)N1CCN(c2ccc(F)cc2)CC1 | 22.4 µM (active)
CC(=O)NCCNc1nc2c(-c3cccc(C(F)(F)F)c3)nnn2c2ccccc12 | inactive
COc1cccc2[nH]c3c(O)ncnc3c12 | inactive
Cc1ccc2[nH]c(/C(C#N)=C\c3ccc([N+](=O)[O-])o3)nc2c1 | 8.91 µM (active)
CN(c1ccccc1)S(=O)(=O)c1cc(C(=O)OCC(N)=O)ccc1Cl | inactive
Cc1cccc2nc(CSc3nc4nncc-4c(O)n3-c3cccc(Cl)c3)cc(=O)n12 | 35.5 µM (active)
Cc1ccn2c(Nc3ccccc3C)c(-c3ccc(N4CCOCC4)cc3)nc2c1 | 35.5 µM (active)
O=c1c2ccccc2oc2cc(NCCCn3ccnc3)ccc12 | inactive

Structure (SMILES) | Potency
COC(c1ccccc1)(c1ccccc1)C(Oc1nc(C)cc(C)n1)C(=O)O (stereo not drawn) | inactive
N#CC(C#N)=Cc1cnc(O)c(C#N)c1Nc1ccccc1 | inactive
CCc1cnc2c(c1SC(C(C)=O)C(=O)N(C)C)c(=O)n(C)c(=O)n2C (stereo not drawn) | 39.8 µM (active)
O=C(NN/C=C1\C(=O)N(c2ccc(Cl)cn2)C(=O)c2ccccc21)c1ccncc1 | inactive
COc1ccc(OC)c(NC(=O)c2nc3ccccc3s2)c1 | inactive
CCN1C(=O)c2ccc(C(=O)Nc3cccc(C(=O)O)c3)cc2C1=O | inactive
O=CN/C=C/c1cc(O)ccc1O | 35.5 µM (active)
O=C(NC1CCCCC1)c1cccc2c1C(=O)c1ccc(N3CCC(Cc4ccccc4)CC3)cc1S2(=O)=O | inactive
Cc1ccc(CN2C(=O)C(C)Oc3ccccc32)cc1 (stereo not drawn) | inactive
CCOC(=O)c1ccc(NC(=O)CC2Nc3ccccc3NC2=O)cc1 (stereo not drawn) | inactive
Cc1ccc2[nH]c(CSc3nc(C)ccc3C#N)nc2c1 | inactive
COc1cc2c(cc1N/C=C(\C#N)c1nc(-c3ccccc3)cs1)oc1ccccc12 | inactive
CCOc1ccc(NC(=O)Cc2cccc3ccccc23)c([N+](=O)[O-])c1 | inactive
CCCCc1c(-c2cccc(OC)c2)ncn1CCc1ccccc1OC | 39.8 µM (active)
Cc1ccc(C2C=C(c3ccc4c(c3)OCO4)Nc3ncnn32)cc1 (stereo not drawn) | inactive
CCCCCCCCN1C(=O)[C@H](CC(=O)NCC2CCCCC2)C[C@@]2(C(=O)OC)CCCCC=C12 | 25.1 µM (active)
Cc1ccc(NC(=O)CCc2nnc3ccc(N4CCC5(CC4)OCCO5)nn23)nc1 | inactive
O=C1OC(c2ccccc2)(c2cc(Br)ccc2O)c2ccccc21 (stereo not drawn) | 35.5 µM (active)
COCCn1c(SCC(=O)NC2CCCCC2)nnc1-c1ccncc1 | inactive
C/C(=N/NC(=O)c1sc(NS(=O)(=O)c2ccc(C)cc2)nc1C)c1sc(N)nc1C | inactive
CN(C(=O)COC(=O)c1ccc([N+](=O)[O-])cc1N)c1ccccc1 | inactive
COc1ccc(C(=O)NNC(=O)CSc2nc3c(=O)n(C)c(=O)n(C)c3[nH]2)cc1 | inactive
CCCC(=O)N(Cc1cc2cc(OC)ccc2nc1O)c1ccccc1OC | inactive
CC(N=C(S)N1CCOCC1)c1ccccc1 (stereo not drawn) | inactive
CC(=O)Oc1ccc2c(c1)Oc1cc(OC(C)=O)ccc1C21OC(=O)c2ccccc21 | inactive
